Test results from PubChem BioAssay (NCATS).
Inconclusive results are not listed. Calls of active or inactive are those of the source. Calls follow the shape of the dose curve; as a rule, active = well fitted inhibition curve with a large enough effect; inconclusive = small, poorly fitted or top-dose-only effect; inactive = flat fitted curve, though single readings scatter.

Tests used:
[1] = target: Luciferin 4-monooxygenase (Photinus pyralis) (UniProt P08659); test: Biochemical firefly luciferase enzyme assay for NPC (AID 624030); also: nearly all actives have a fitted effect of over 70% in size
How it was run: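 Direct inhibition of firefly luciferase enzyme (10 nM final, 50 mM Tris Acetate) assessed by luminescence within 5 minutes. Percent activity scaled between DMSO and PTC124 positive control, with concentration-effect curves classified by fit quality and response.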

3D7 = test: qHTS profiling for inhibitors of Plasmodium falciparum proliferation (AID 504749); also: nearly all actives have a fitted effect of over 60% in size; details: P. falciparum in erythrocytes, SYBR Green DNA, 72 h; series mostly up to 12.8 µM
How it was run: (§1)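 SYBR Green fluorescence of parasite DNA, read after lysis and overnight dark incubation, measured growth over 72 h in erythrocyte culture at 0.3% parasitemia and 2.5% hematocrit. Data normalised to DMSO and 0.29 uM artemisinin, with plate-drift correction.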

C2A = test: as above; details: P. falciparum in erythrocytes, SYBR Green DNA, 72 h; series mostly up to 12.8 µM
How it was run: as §1

CP185 = test: as above; details: P. falciparum in erythrocytes, SYBR Green DNA, 72 h; series mostly up to 12.8 µM
How it was run: as §1

CP191 = test: as above; details: P. falciparum in erythrocytes, SYBR Green DNA, 72 h; series mostly up to 12.8 µM
How it was run: as §1

CP194 = test: as above; details: P. falciparum in erythrocytes, SYBR Green DNA, 72 h; series mostly up to 12.8 µM
How it was run: as §1

CP211 = test: as above; details: P. falciparum in erythrocytes, SYBR Green DNA, 72 h; series mostly up to 12.8 µM
How it was run: as §1

CP238 = test: as above; details: P. falciparum in erythrocytes, SYBR Green DNA, 72 h; series mostly up to 12.8 µM
How it was run: as §1

CP265 = test: as above; details: P. falciparum in erythrocytes, SYBR Green DNA, 72 h; series mostly up to 12.8 µM
How it was run: as §1

CP266 = test: as above; details: P. falciparum in erythrocytes, SYBR Green DNA, 72 h; series mostly up to 12.8 µM
How it was run: as §1

CP268 = test: as above; details: P. falciparum in erythrocytes, SYBR Green DNA, 72 h; series mostly up to 12.8 µM
How it was run: as §1

CP291 = test: as above; details: P. falciparum in erythrocytes, SYBR Green DNA, 72 h; series mostly up to 12.8 µM
How it was run: as §1

CP297 = test: as above; details: P. falciparum in erythrocytes, SYBR Green DNA, 72 h; series mostly up to 12.8 µM
How it was run: as §1

DIV30 = test: as above; details: P. falciparum in erythrocytes, SYBR Green DNA, 72 h; series mostly up to 12.8 µM
How it was run: as §1

Dd2 = test: as above; details: P. falciparum in erythrocytes, SYBR Green DNA, 72 h; series mostly up to 12.8 µM
How it was run: as §1

ECU = test: as above; details: P. falciparum in erythrocytes, SYBR Green DNA, 72 h; series mostly up to 12.8 µM
How it was run: as §1

HB3 = test: as above; details: P. falciparum in erythrocytes, SYBR Green DNA, 72 h; series mostly up to 12.8 µM
How it was run: as §1

PC15 = test: as above; details: P. falciparum in erythrocytes, SYBR Green DNA, 72 h; series mostly up to 12.8 µM
How it was run: as §1

PC26 = test: as above; details: P. falciparum in erythrocytes, SYBR Green DNA, 72 h; series mostly up to 12.8 µM
How it was run: as §1

TAB113 = test: as above; details: P. falciparum in erythrocytes, SYBR Green DNA, 72 h; series mostly up to 12.8 µM
How it was run: as §1

Measured: Potency
Potency is read from the fitted curve at half-maximal effect.

Sequence of Luciferin 4-monooxygenase (Photinus pyralis) (P08659 whole entry, looked up): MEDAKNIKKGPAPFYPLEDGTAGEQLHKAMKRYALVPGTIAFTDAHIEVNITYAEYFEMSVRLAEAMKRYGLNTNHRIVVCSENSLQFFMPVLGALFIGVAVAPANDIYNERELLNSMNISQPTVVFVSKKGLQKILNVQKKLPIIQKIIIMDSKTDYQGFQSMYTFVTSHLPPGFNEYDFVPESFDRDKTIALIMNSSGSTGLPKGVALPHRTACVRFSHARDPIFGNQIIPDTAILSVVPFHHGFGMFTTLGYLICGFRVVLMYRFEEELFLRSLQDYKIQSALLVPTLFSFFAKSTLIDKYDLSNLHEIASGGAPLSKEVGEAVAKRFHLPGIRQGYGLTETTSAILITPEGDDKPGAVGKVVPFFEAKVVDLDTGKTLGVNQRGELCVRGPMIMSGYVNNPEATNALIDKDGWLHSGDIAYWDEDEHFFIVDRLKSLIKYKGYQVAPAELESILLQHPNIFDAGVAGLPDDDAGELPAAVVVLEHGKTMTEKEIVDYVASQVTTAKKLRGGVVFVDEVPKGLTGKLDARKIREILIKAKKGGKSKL

OCC1OC(n2cnc3c(=S)nc[nH]c32)C(O)C1O (stereo not given)
inactive: all assays above

COc1ccc(-c2cc(=O)c3c(O)cc(O[C@H]4OC(COC5OC(C)C(O)C(O)[C@H]5O)C(O)C(O)C4O)cc3o2)cc1O (stereo not given in full)
not listed: CP291
inactive: all other assays above

C[C@@]12C=CC(=O)C=C1CCC1C3CC(O)[C@@](O)(C(=O)CO)[C@]3(C)CC(O)[C@]12F (stereo not given in full)
not listed: [1]
inactive: all other assays above

NC(CCC(=O)N[C@@H](CS)C(=O)NCC(=O)O)C(=O)O (stereo not given in full)
inactive: [1] | CP266
active: 3D7 6.31 µM | C2A 10 µM | CP191 8.91 µM | CP265 7.94 µM | CP297 15.1 µM | DIV30 12 µM | Dd2 5.01 µM | ECU 10 µM | HB3 3.16 µM | PC15 5.01 µM | PC26 12 µM | TAB113 7.94 µM

CC(C)Oc1ccc2c(=O)cc(-c3ccccc3)oc2c1
active: [1] 0.809 µM
not listed: CP297
inactive: all other assays above

COC(=O)N/N=C/C1=C[N+](=O)c2ccccc2[N+]1=O
inactive: all assays above

CCC(=O)O[C@@]1(C(=O)CCl)C(C)CC2C3CCC4=CC(=O)C=C[C@@]4(C)[C@]3(F)C(O)C[C@]21C (stereo not given in full)
active: CP194 15.1 µM | CP238 7.94 µM | DIV30 12 µM | PC26 10.7 µM

CN(C)CCc1c[nH]c2ccc(CC3COC(=O)N3)cc12 (stereo not given)
not listed: CP266
inactive: all other assays above

CC(=O)OCC(=O)[C@@]12OC3(CCCC3)OC1CC1C3CCC4=CC(=O)C=C[C@@]4(C)[C@]3(F)C(O)C[C@]12C (stereo not given in full)
inactive: [1] | C2A | CP185 | CP194 | CP211 | CP266 | CP268 | CP291 | PC15

C[C@@]12CCC(=O)C=C1C=CC1C2CC[C@]2(C)C1CC[C@@]21CCC(=O)O1 (stereo not given in full)
not listed: C2A | CP185
inactive: all other assays above

NCC1CCC(N)C(O[C@@H]2C(O)[C@H](O[C@H]3OC(CO)C(O)C(N)C3O)[C@@H](N)C[C@H]2N)O1 (stereo not given in full)
inactive: all assays above

CC1(C)SC2C(N3C(=O)C(c4ccccc4)NC3(C)C)C(=O)N2C1C(=O)O (stereo not given)
not listed: [1]
inactive: all other assays above
